The values that follow come from PubChem BioAssay AID1508600 (Functional Genomics Laboratory (NCATS/FGL), 2020).

The campaign covered roughly 53,000 sequences. About 3,700 (7%) were called active. Only a selection was taken, and actives are over-represented in it overall. A number with no mark means an inactive call.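 The calls were made as follows: active = gene knockdowns whose robust z-score for IL-1 alpha signal is at least 2 or at most -2, so actives lie on both sides; inactive = the rest.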

The nature of this assay: Components of the Cytosolic LPS Sensing Pathway: Gene Identification via Genome-wide siRNA Screen.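 Also: robust z of the log signal after scaling to non-targeting control siRNA wells of the plate.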 The following applies: RAW264.7 macrophages, IL-1a HTRF, actives lie on both sides, screened at 100 nM (by protocol), cells primed 5 h with Pam3CSK4 first. The procedure, abridged: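 RAW264.7 mouse macrophages reverse-transfected with single siRNAs (100 nM final) for 48h, primed with Pam3CSK4 for 5 hours, then transfected with LipidA for 24 hour. Supernatant IL-1a read by HTRF; values normalized to negative-control median, log-transformed robust z-scores.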
Turning to GGCUCUCAUUGAUGCAUGUTT against Cpeb4, the z-score was -0.264. CGGAACACCAAUAAGAGAATT against Hgd: the z-score is -0.667. In the case of “GGACCAUCCCUGCUUAAUGTT against Brat1” it was -2.09 (active); in that of GCAGCAUGCCUGAAUAUUUTT against Prcp, 0.172; in that of GCUGGAUGUGAAAAGAGCGTT against Aktip, -0.00618.

On to GGAGGAUUACAACACUGUUTT against Enpp3, for which the z-score was -0.617. Turning to CCUAUAUCAUCAUGGUUUGTT against Tmx1, the z-score was 2.4 (active). Take “GGAACAGGUGAUCCGCUACTT against Lzts2”: the z-score was 1.26. Regarding GGAUGUGUUACUUACCAAATT against Map4, the z-score was 0.607.

Take GGGUCAUGAAACCUACCUUTT against Hikeshi: the z-score was 0.182. Take GGUGACACACUAGUAGACUTT against Sclt1: the z-score is 3.47 (active). To GCCAUGUUCCCAUUUAACUTT against A730018C14Rik belongs 1.34; to CCAUGUUUUUAUAGCUCUUTT against Sidt2, 1.49; to GCUGCAUCGAAAAACUCAGTT against Mycbp2, -0.564.

Consider GGCCACCAAGAAAUUCAAATT against Cd22, for which the z-score was 4.16 (active).

For GGGACUGAGGACUACAUUCTT against Eif1b, the z-score was -1.17. As to “GGAGGAGGAGCUGAAGAAATT against Atp12a”, the z-score was -0.679. Take GGCUGUCACUUUAUAGGCATT against Wrnip1: the z-score was -0.862. In the case of CCGAGAACCUUAAACUCCCTT against Sowahc it was 0.161.

For CCAGAUUCUAUAAUAGAGUTT against Gabrp, the z-score was -0.232. Take GGUGGAGGUGUGAUGGAUUTT against Slamf1: the z-score is 5.09 (active). For GGAAGUGAGAUGUCACUGATT against Ssc5d, the z-score is 0.841. To GCUUCUGUUAUGAGGCUCATT against Hif1a belongs -2.52 (active). In the case of GGUUGUUAUGGUCUCAUAUTT against Lrrc40 it was -0.62; in that of GGCGCACAAUCAAGAUCUUTT against Col4a4, 0.385. Consider GGGCAAAACACUGUCUUUCTT against Tlr5, for which the z-score is 1.87. For GGAGUUCAUUGUUUGGUUGTT against Nat2, the z-score was 0.593.

In the case of GGAUUUGCCUUAAAAAAUCTT against Dock4, the z-score was -0.0352. Consider GCUGUACGUAGAUUCCAGATT against Mmp21, for which the z-score was 1.48. Regarding CGUAUUGUUUCCUAGCACATT against Arhgef38, the z-score is 2.08 (active).

Take GCAUCGUUUGUGAGAAUUUTT against Perp: the z-score was -0.61. With GGAAGAUACAAGUCUUUUUTT against Akap12, the z-score is 1.85. To GGUGUAGACUCCAACAUGUTT against Aarsd1 belongs 1.69; to CCAAUUUGUCAAAACAAUCTT against Slit2, 0.681; to CCACAUCUUUGACGAGUACTT against Rgs16, -0.145. CCUCUCAGUGGUUGAAAUGTT against Wdr5: the z-score is -2.46 (active). GGGAGUGAAUGUUUCACAUTT against Tmem116: the z-score was -1.56. To GGCUUUGCUGAAUGUCUCATT against Nrn1l belongs 0.443; to GGCAGGACACCAUAUGGUUTT against Tedc1, -2.16 (active); to GGAUUCCUGUUAAAAGUCUTT against Azin1, -0.152.

Turning to GGAUGUUUGGACAUCAUUUTT against 2610002M06Rik, the z-score was 0.204.

Turning to CCCGUCCCAUCCAUUAUUUTT against Zfp787, the z-score is -1.19. In the case of UGCUGGUAGACCUAGUAGCTT against Olfr1137, the z-score is -2.1 (active). In the case of GGUGAUGAAAAAGGACAGCTT against Oit1, the z-score was 0.0982.

On to GGUCACUGCUAAAGCCUGATT against Stoml3, for which the z-score is 0.864. With CGACUACCACACGUGGAAUTT against Hvcn1, the z-score was 1.36.

Turning to CAUCCCAGAGUGUUGUCUUTT against Olfr1325, the z-score was 1.97. Regarding CGAACUUCAAGACUGUGAUTT against Cep95, the z-score was -0.248.

Take GGCAAUGGAGAGAGAGAUGTT against Patl1: the z-score was -2.36 (active).

On to GGACACAAAGAAGAAGAGGTT against Tarsl2, for which the z-score is 0.707. Take GGGUCCCAAACAAUAACUUTT against Aebp1: the z-score was 1.7. In the case of GGACAGUGUCUAGAUAUUGTT against Fbln5 it was -1.18. As for GCAAAUGCGACUUUACACATT against Top1, the z-score is 2.56 (active).

Consider GCCUUGAAAUGUCUGUAGCTT against Nkiras1, for which the z-score is 0.981.

GGAAGAUACUAAUAGAGUATT against Enpep: the z-score is -0.00304. In the case of GGUCAAUGGCCACAAGUUCTT against Prkce, the z-score was 0.421. Turning to “GGAGUUUGACUCAAUAUCATT against Napb”, the z-score is 1.24.

Regarding GGAGUGAAGAUCUGAUUGCTT against Aaas, the z-score is -1.63. In the case of GUCCUGAAGAAGCUCAAGATT against Cartpt it was -0.513; in that of GGGUCUUCAGUAUUAACACTT against Yae1d1, 2.62 (active).

For the sequence GGUCAUUGCAUCUGACAAGTT against Pcdha2, the z-score is 0.109. With GGCCUUUUCCAUAAACUUUTT against Ddx60, the z-score is 0.873.

For the sequence GCUGAAAGUAUUCAUGUAATT against Sec13, the z-score is -1.6. For the sequence GCAUUCAGACCAUGACACUTT against Trim30d, the z-score is 0.914. As for UUCUGUGAUCAUGUCUUCUTT against Tuba1b, the z-score is -1.6. In the case of GGCUGAGAAGCAGACUUCCTT against Dclk3, the z-score is 1.23. As for GGAAGAGAAGCUGAACAAGTT against Gja1, the z-score is 2.53 (active).

GGAUGUUGAACAAAAGAAGTT against Abce1: the z-score was -0.863. With CCGUAGAGAUCAACAACACTT against Npepl1, the z-score was 0.799. In the case of GGAAUGAAAGUUCCACUAUTT against Emcn it was -0.633; in that of “GGCAAGAAAGGACCAAUGGTT against Cln8”, 0.206. To CCUAUCUUGUCCGGUUUACTT against Cyb5rl belongs 3.99 (active). To GGAGAUUGGAUCCCGAAACTT against Pxn belongs -0.431. For the sequence GGACUUCUAAAAAUCUCUGTT against Gabrb2, the z-score was 0.746.

GCCCAUAUCGGAGAAGAUUTT against Cap2: the z-score is -1.97. In the case of CUGGAUGCAUUAACUUCUUTT against Olfr1219, the z-score is 0.326. On to GGUUAUUUCUGAAAUGUGCTT against Fbxl4, for which the z-score is -1.3.

For the sequence CGGAUUAGUAUAAAUGUAGTT against Prss16, the z-score is -0.109. With GCGACAAUAUGAGUCACCUTT against Fsd1, the z-score is -2.07 (active). For the sequence CGUGGUCAGCGAGAGAGAATT against Sohlh1, the z-score is 1.19. In the case of CCUGGCAGAGCAUUAUCUATT against Tmem201, the z-score was 0.558. For the sequence GCCAGUGUUGGUUAUAAAATT against Isg15, the z-score was 0.673. Turning to GGAACCUUCUCCAAAGCAATT against Rpgrip1, the z-score was -2.45 (active).

For the sequence CACGCAGAUGAUUAAGUUGTT against Olfr1000, the z-score was 1.25. Consider GGCCUAAACCCUUUCAUCUTT against V1rb6, for which the z-score is -0.0202. Regarding GGAACUUGACAAAGUCUACTT against Panx1, the z-score was 1.2.

As to CCCUGAGAAGGAUGCGAAATT against Mgat4b, the z-score is 0.44. In the case of GGAUAUCGUUGUUUCUGAGTT against Lmbr1, the z-score was -1. Turning to CGUUGCUGUUGUGGUCUUGTT against Olfr1232, the z-score is -2.71 (active). Turning to GGAUAAAGGCAAAGACAAATT against Rsrc1, the z-score is 0.891. Regarding GGUCAGAAGUUAAUUUAUGTT against Rad23b, the z-score was -0.413. CGCUGUUUGUUCAAGAGGATT against Thbs1: the z-score was 1.05. As for GGGCUUUCUCAGAAAAGAATT against Olfr508, the z-score is -1.29. With GGCAGGCAGAAGGCUUUUUTT against Olfr228, the z-score was 1.07. In the case of GCUUGAAGUCUCUUGCUGGTT against Nhlrc2, the z-score is 3.53 (active). In the case of GGAGCUACUGUACCUUGCUTT against Ncapg2, the z-score was -1.29. In the case of GCUUUUUUAUGCAUUCCAATT against Rock1 it was 0.575; in that of GCACCUGGUGAAUUUUACCTT against Tmem106c, -0.85; in that of GGAAGGUAUCCACUGUGCATT against Nme6, -1.46. For the sequence GGAGCUGUAUGAGAUAGAGTT against Zfp566, the z-score is 4.15 (active). As to GGAAGAUAAAUGUCACAAATT against AA792892, the z-score was 0.392. With GGCCAUGUUCCACACAUUATT against Grm1, the z-score was 1.49.

Consider CGACAUCCCAAUAAACAAGTT against Lcn3, for which the z-score is -1.1. In the case of GCUGUUGUUCAAUGCCCUGTT against Olfr392, the z-score is -0.616. With GGACGGCAAAUUUGGUUUCTT against Mmp9, the z-score was 1.28. In the case of “GGAGAGCUGCAUGAUUUCATT against Efcab2” it was 3.67 (active); in that of GGAGGUGAAGCUCAUUGUCTT against Ildr1, -0.165.
